Data published in PubChem BioAssay (NCATS).
Results filed as inconclusive are left out. Activity calls are given as the source filed them. Calls follow the shape of the dose curve; as a rule, active = well fitted inhibition curve with a large enough effect; inconclusive = small, poorly fitted or top-dose-only effect; inactive = flat fitted curve, though single readings scatter. Where a SMILES comes first, the peptide text is derived from it. The star is where a group is joined. Hexanoyl = CCCCCC(=O)*

Assays:
[1] = test system: CRL-7250; experiment: Cytotoxic Profiling of Annotated Libraries Using Quantitative High-Throughput Screening (AID 1296008); details: Five cell lines viability, CellTiter-Glo ATP luminescence, 48-72 h; max response: hits give low values; as to max response: % is scaled to controls: 0 for no effect and ±100 for the full control effect
Method in brief: (§1)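 Compounds were pin-transferred onto cells and incubated 48 or 72 hr at 37 degree Celsius, 95% humidity. CellTiter-Glo was added, plates sat 10 min at room temperature, then ATP-coupled luminescence was imaged as the viability read-out.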

[2] = test system: HEK293; experiment: as above; details: Five cell lines viability, CellTiter-Glo ATP luminescence, 48-72 h; max response: hits give low values
Method in brief: as §1

[3] = test system: HaCat; experiment: as above; details: Five cell lines viability, CellTiter-Glo ATP luminescence, 48-72 h; max response: hits give low values
Method in brief: as §1

[4] = test system: KB-3-1; experiment: as above; details: Five cell lines viability, CellTiter-Glo ATP luminescence, 48-72 h; max response: hits give low values
Method in brief: as §1

[5] = test system: NIH3T3; experiment: as above; details: Five cell lines viability, CellTiter-Glo ATP luminescence, 48-72 h; max response: hits give low values
Method in brief: as §1

[6] = test system: HACAT; experiment: qHTS assay to identify novel small-molecules to repurpose for Merkel cell carcinoma treatment (AID 1296009); details: MCC and control cell lines, CellTiter-Glo viability, 72 h; at 44.8 µM (top of the series) unless noted
Method in brief: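 Luminescence from CellTiter-Glo, read 10 min after addition at room temperature, reported viability following a 72 hr, 37 degree celsius treatment with NPC or MIPE compounds in titration; values normalized to plate controls.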

Measured: max response
Also: nearly all actives have a fitted effect of over 60% in size.

C=C1CCC2[C@](C)(CO)CCC[C@@]2(C)[C@@H]1CCC1=CCOC1=O (stereo partly specified)
inactive: [1] -10.5% | [2] -0.138% | [3] | [4] 5.6% | [5] -5.66% | [6]

CC(=O)OCC1=C[C@@H]2OC(=O)C3=CO[C@@H](O[C@@H]4O[C@H](CO)[C@@H](O)[C@H](O)[C@H]4O)[C@H]1[C@@H]32
inactive: [1] 2.42% | [2] 4.59% | [3] | [4] | [5] 0.706% | [6] inactive [at 17.4 µM]

C/C=C(\C)C(=O)OC1C2(O)CC3=C4CC(=O)OC(c5ccoc5)C4(C)CCC3C(C)(C2=O)C(C(OC(C)=O)C(=O)OC)C1(C)C (stereo unspecified)
inactive: [1] | [2] -2.36% | [3] | [4] -3.65% | [5] 1.4% | [6] inactive [at 17.4 µM]

COc1cc(O)cc2c1C(=O)OC(C)CCCCCCC2 (stereo unspecified)
inactive: [1] 0.54% | [2] -6.62% | [3] | [4] | [5] -11.2% | [6]

CC1CCC2(C)CCC3(C)C(=CCC4C5(C)CCC(O)C(C)(C(=O)O)C5CCC43C)C2C1C (stereo unspecified)
inactive: [1] | [2] -6.34% | [3] | [4] 8.86% | [5] 4.66% | [6] inactive [at 17.4 µM]

CCCCCC(=O)N1CCC[C@H]1C(=O)N[C@@H](Cc1ccc(O)cc1)C(=O)OC (Hexanoyl-Pro-Tyr-OMe)
inactive: [1] 1.02% | [2] 4.39% | [3] | [4] -0.528% | [5] -4.54% | [6]

COc1cc(O)cc2c1C(=O)OC(C)C2 (stereo unspecified)
inactive: [1] 4.54% | [2] 4.69% | [3] | [4] 3.07% | [5] -0.229% | [6]

Cc1ccc(-c2c(-c3nn(C)c4ncnc(N5CC[C@H](N6CCCCC6)C5)c34)cnn2C)cc1
inactive: [1] -0.469% | [2] -5.54% | [3] | [4] -0.872% | [5] | [6]

COCCCc1sc(-c2ccccc2)nc1C(=O)Nc1ccccc1-c1nc2cc(CN3CCCC3)cnc2s1
inactive: [1] | [2] -7.81% | [3] | [4] | [5] | [6] inactive [at 17.4 µM]

CC(=O)O[C@@H]1C=C2[C@H](CC[C@@]3(C)[C@@]2(O)CC[C@H]2Cc4c([nH]c5ccccc45)[C@@]23C)O[C@@H]1C(C)(C)O
inactive: [1] -3.54% | [2] -5.86% | [3] | [4] 6.54% | [5] 3.65% | [6] inactive [at 17.4 µM]

CCNC(=O)C1CC(F)(c2ccc(CN3CCCC3)c(F)c2)C1 (stereo unspecified)
inactive: [1] | [2] -0.849% | [3] | [4] 3.84% | [5] | [6]

C[C@H]1[C@H](C)CC[C@]2(C(=O)OC3OC(CO)C(O)C(O)C3O)CC[C@]3(C(=O)O)C(=CCC4[C@@]5(C)CC[C@H](O[C@@H]6O[C@@H](C)[C@H](OC7OC(CO)C(O)C(O)C7O)[C@@H](O)[C@H]6O)C(C)(C)C5CC[C@]43C)[C@H]12 (stereo partly specified)
inactive: [1] -1.78% | [2] 2.35% | [3] | [4] | [5] -8.63% | [6] inactive [at 9.27 µM]

COc1cc(/C=C/C(=O)OC[C@H]2O[C@@H](OC3OC=C(C(=O)O)C4C(O)CC(C)(O)C34)[C@H](O)[C@@H](O)[C@@H]2O)cc(OC)c1O (stereo partly specified)
inactive: [1] -14.2% | [2] -83.6% | [3] | [4] 9.94% | [5] 4.03% | [6] inactive [at 17.4 µM]

C=C(COC(=O)C(C)C)C1Oc2cc(C(C)=O)ccc2C1OC(=O)C(C)C (stereo unspecified)
inactive: [1] -10.7% | [2] 1.24% | [3] | [4] 4.68% | [5] 0.455% | [6]

CC1(C)CC[C@]2(C(=O)O[C@@H]3O[C@H](CO)[C@@H](O)[C@H](O)[C@H]3O)CC[C@]3(C)C(=CCC4[C@@]5(C)C[C@H](O)[C@H](O[C@@H]6OC[C@@H](O)[C@H](O)[C@H]6O)[C@@](C)(CO)C5CC[C@]43C)C2C1 (stereo partly specified)
inactive: [1] -3.53% | [2] -6.93% | [3] | [4] 9.53% | [5] | [6] inactive [at 9.27 µM]

C/C=C(/C)C(=O)O[C@@H]1C[C@@H](OC(=O)/C(C)=C\C)[C@@]2(C)C3C(=O)C=C(C)C2C3C1(C)C
inactive: [1] -3.44% | [2] -8.78% | [3] | [4] | [5] 4.88% | [6] inactive [at 17.4 µM]
